BaF3 tox: parental Ba/F3 cell viability inhibition, counter-screen for JAK2V617F inhibitor project, murine pro-B, CellTiter-Glo luminescence | CellTiter-Glo ATP luminescence | inhibition, % at 5.6 µM | actives 1.1% (n = 220,000) | AID 1486, 2009;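 active = inhibition above a per-campaign cutoff, the mean inhibition of all tested compounds plus 3 SD, cut at about 27% in these data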;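 also: 0% = DMSO wells and 100% = JAK Inhibitor I control wells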
Ba/F3 V617F tox: reduced viability of JAK2V617F-dependent Ba/F3 cells, primary screen, JAK2V617F inhibitor project, cell-based, Ba/F3 EpoR-JAK2V617F, luminescence. ATP luminescence. inhibition, % at 5.6 µM. actives 1.1% (n = 220,000). AID 1446, 2008;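 active = inhibition above the campaign mean plus 3 SD over all tested compounds, cut at about 24% in these data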;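 also: cytokine-independent growth of Ba/F3 cells driven by EpoR plus mutant JAK2; 0% = DMSO-treated cells and 100% = JAK inhibitor I control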
KLF5 inh: KLF5 expression inhibitors, primary screen, DLD-1 cells, luminescence | DLD-1 KLF5 promoter-luciferase reporter | inhibition, % at 5 µM | actives 0.23% (n = 290,000) | AID 1700, 2009;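 active = inhibition above a per-plate limit of that plate's mean compound inhibition plus 3 SD, cut at about 60% in these data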;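 also: 0% = DMSO wells and 100% = LY294002 at 200 µM; higher means less KLF5 promoter-driven luciferase light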
aSyn 5UTR inh: MLPCN primary screen, SNCA 5' untranslated region | alpha-synuclein 5'UTR reporter, inhibitor activity | actives 0.82% (n = 300,000) | inhibition, % (tested at 7.5 µM); in the data active = inhibition above about 60%;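 also: H4 neuroglioblastoma cells stably carrying SNCA 5'UTR luciferase fusion; 0% = DMSO wells and 100% = positive control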
APP 5UTR inh: inhibitors of APP translation via 5'UTR reporter, primary screen, APP 5'UTR luciferase, SH-SY5Y cells. SH-SY5Y APP 5'UTR-luciferase reporter, luminescence. inhibition, % at 2 µM. actives 0.82% (n = 190,000). AID 1285, 2008;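 active = inhibition above a set limit, derived from the sample mean plus 3 SD, cut at about 45% in these data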
IEC-6 cytotox: cytotoxicity in IEC-6 intestinal epithelial cells, primary screen, cytotoxicity control for KLF5 inhibitor project, cell-based, luminescence. actives 0.78% (n = 290,000). inhibition, % at 5 µM. IEC-6 cytotoxicity, luminescence viability; in the data active = inhibition above about 22%;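 also: 0% = plate median of test compound wells and 100% = cytotoxic reference compound wells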
Numbers without * were called inactive; nt = not tested or not shown. Sampled rows, rich in hits. Any-hit rate of the full collection: about 2.2%.

SMILES | BaF3 tox | Ba/F3 V617F tox | KLF5 inh | aSyn 5UTR inh | APP 5UTR inh | IEC-6 cytotox
CCC(C(=O)c1ccccc1)N(C(=O)c1ccccc1Cl)N1C(=O)C2C3C=CC(C3)C2C1=O (configuration not stated) | 95* | -4 | -16 | 12 | -15 | 0
Cc1ccc(Nc2nc(N)c([N+](=O)[O-])c(NCc3ccco3)n2)cc1 | 3 | -3 | -7 | -11 | -10 | -3
COc1ccc(NC(=S)/N=C(\N)Nc2nc(C)c3ccc(C)cc3n2)cc1 | 43* | 3 | -6 | 18 | 0 | 13
CCCCn1c(=N)n(CC(O)COc2cccc(C)c2)c2ccccc21 (configuration not stated) | 40* | 17 | 13 | 0 | -5 | 7
Cc1cc(-n2c(C)cc(C(=O)CSc3nnc4sc5ccccc5n34)c2C)no1 | 1 | -2 | 15 | -4 | -7 | -3
O=C(NC1CCS(=O)(=O)C1)c1ccc(-c2ccc(Br)cc2)o1 (configuration not stated) | 5 | 3 | -16 | -36 | -6 | 10
COc1ccc(-c2nn(-c3ccccc3)cc2/C=N/n2cnnc2)cc1OC | 3 | -2 | 4 | 10 | -1 | 0
COc1cc2c(OC(C)=O)c3c(c(-c4ccc5c(c4)OCO5)c2cc1OC)C(=O)OC3 | -2 | 22 | -3 | 113* | 18 | 6
CCC(=O)Nc1nonc1-c1nc2ccccc2n1Cc1cccc2ccccc12 | 5 | -1 | -3 | 67* | 89* | 5
c1ccc(CNc2nc(NCc3ccccc3)c3ccccc3n2)cc1 | 3 | 8 | 1 | 106* | nt | 2
Cc1c(O)c(=O)ccn1Cc1ccccc1 | 1 | -2 | -10 | 68* | 26 | -5
NC(=O)c1cc(Br)cc(C2CCCCC2)c1O | 1 | 1 | 0 | 87* | nt | 10
O=c1c2cccnc2[nH]c(=S)n1CCCN1CCN(c2ccc(F)cc2)CC1 | 3 | -1 | 5 | 26 | -1 | 15
Cc1onc(-c2ccccc2Cl)c1C(=O)N1CCCCCC1 | nt | nt | -7 | 6 | nt | 0
Cn1c(=O)c2c(nc(NCc3ccco3)n2C/C=C/c2ccccc2)n(C)c1=O | nt | nt | nt | 90* | nt | nt
CC(C)(C)c1ccc(/C=N/Nc2cccc(C(=O)O)c2)cc1 | 3 | -3 | -121 | -17 | -85 | -2
CC1=C(C#N)C(c2ccccc2)C2=C(N1)c1ccccc1C2=O (configuration not stated) | 3 | -3 | 7 | 25 | 78* | 6
O=c1c2nncn2c2cc(C(F)(F)F)ccc2n1CCNc1ncc(C(F)(F)F)cc1Cl | -5 | 0 | -36 | 26 | nt | -6
CCCCNc1nc(N)ncc1[N+](=O)[O-] | 2 | -5 | -24 | 38 | nt | -3
Cc1ccc2ccc[n+](Cc3ccccc3)c2c1 | nt | nt | nt | -5 | nt | nt
CCOc1ccc(N2C(N)=NC(N)=NC2(C)C)cc1 | 98* | 94* | -42 | 66* | 6 | -4
COCCNC(=O)CN(C(=O)CCC(=O)Nc1ccccn1)c1ccc(F)c(Cl)c1 | 0 | -3 | -18 | 14 | -7 | -5
O=C(Nc1ncc(Cc2ccc(SC(F)F)cc2)s1)c1ccccc1 | 3 | -2 | 3 | 68* | 86* | 1
Cc1ccc(C(=O)NNc2cc(N3CCCC3)nc(N3CCCC3)n2)cc1 | 26 | -2 | -26 | 74* | -1 | -3
CCN(CC)CCn1cnc2c([nH]c3cccc(OC)c32)c1=O | 69* | 6 | -32 | 33 | 7 | 10
O=C1/C(=C/c2ccccn2)COc2ccccc21 | -3 | -4 | -29 | -40 | 5 | -8
CCOC(=O)CSc1nc(=O)n2cccc(C)c2n1 | 7 | 5 | -37 | -11 | 45* | 1
CCOc1ccccc1CN1CCN(Cc2ccc(C)o2)C(CCO)C1 (configuration not stated) | 80* | 1 | -40 | 1 | 5 | 2
CCOC(=O)C1CCCN(S(=O)(=O)c2ccc(S(=O)(=O)N(CC)CC)cc2)C1 (configuration not stated) | 69* | 52* | 0 | -38 | 23 | 6

Screening results: PubChem, several laboratories
